# Assay results: PMC4336329 (PLoS ONE, 2015)
# The campaign covered roughly 310,000 compounds. About 14,000 (4.5%) showed an effect of 50% or more. The effect is printed as a negative number. The entries come from a sample that favours strong results as a whole.
# Biological target: human ether-à-go-go-related gene (hERG) potassium channel (human, UniProt Q12809)
# Assay: primary screen, population patch clamp on CHO cells stably expressing hERG; higher = less effect of the substance
# Procedure: Briefly, Chinese hamster ovary (CHO) cells stably expressing the hERG channel were dislodged from tissue culture flasks and dispensed into PPC plates. […] During the recording, background leak currents were estimated by a 100 ms step to -80 mV from an initial holding potential of -70 mV and subtracted from the subsequent current measurement. The campaign was conducted in two phases using slight differences in recording protocol. In the first phase, the initial voltage pulse used a 100 ms step to -30 mV from a holding potential of -70 mV, a 2 s conditioning step to +25 mV, and a 2 s test step to -30 mV. During the second phase of the screen, the potential during the conditioning step was raised to +45 mV. In both phases of the campaign, a secondary voltage pulse was applied using the same parameters as the second phase initial pulse. The initial and secondary pulses were applied in the absence of compound, and upon application of 1 μM and 10 μM test concentrations. […]
# 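Also: peak tail current of the secondary pulse compared with the same well before compound.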
# human ether-à-go-go-related gene (hERG) potassium channel, sequence (Q12809 whole entry, looked up): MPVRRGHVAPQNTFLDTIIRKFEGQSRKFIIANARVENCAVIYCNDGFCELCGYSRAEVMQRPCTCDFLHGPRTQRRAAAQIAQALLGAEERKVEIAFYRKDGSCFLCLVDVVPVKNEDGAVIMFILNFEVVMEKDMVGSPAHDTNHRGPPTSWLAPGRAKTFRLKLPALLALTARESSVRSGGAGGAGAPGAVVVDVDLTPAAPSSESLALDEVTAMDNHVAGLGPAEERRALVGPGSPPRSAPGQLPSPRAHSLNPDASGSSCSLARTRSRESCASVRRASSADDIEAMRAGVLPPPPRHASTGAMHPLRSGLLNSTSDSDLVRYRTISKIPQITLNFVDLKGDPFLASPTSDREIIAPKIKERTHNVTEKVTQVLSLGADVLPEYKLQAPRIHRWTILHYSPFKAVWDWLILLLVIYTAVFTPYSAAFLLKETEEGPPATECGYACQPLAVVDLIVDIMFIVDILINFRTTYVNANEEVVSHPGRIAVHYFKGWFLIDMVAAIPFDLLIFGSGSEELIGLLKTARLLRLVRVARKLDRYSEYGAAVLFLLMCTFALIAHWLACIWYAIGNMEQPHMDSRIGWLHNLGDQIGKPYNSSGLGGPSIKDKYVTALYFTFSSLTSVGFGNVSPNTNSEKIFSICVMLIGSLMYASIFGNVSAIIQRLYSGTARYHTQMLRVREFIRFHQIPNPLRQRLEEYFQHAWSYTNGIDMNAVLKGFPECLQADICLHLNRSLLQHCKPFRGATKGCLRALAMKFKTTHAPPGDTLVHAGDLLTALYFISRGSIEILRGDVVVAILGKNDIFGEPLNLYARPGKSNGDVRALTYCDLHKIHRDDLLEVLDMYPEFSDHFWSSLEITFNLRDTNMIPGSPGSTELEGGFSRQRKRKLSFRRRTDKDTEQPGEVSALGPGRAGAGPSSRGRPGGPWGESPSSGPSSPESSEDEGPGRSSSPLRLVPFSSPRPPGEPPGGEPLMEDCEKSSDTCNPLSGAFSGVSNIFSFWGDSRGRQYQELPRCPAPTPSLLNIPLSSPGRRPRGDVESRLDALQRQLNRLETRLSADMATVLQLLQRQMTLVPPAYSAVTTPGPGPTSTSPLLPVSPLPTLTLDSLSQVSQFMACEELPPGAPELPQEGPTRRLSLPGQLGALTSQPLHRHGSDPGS
row,SMILES,"hERG current change (%, negative = inhibition) at 10uM [%]"
1,Cc1c(C)c2ccc(OCC(=O)NCCCn3ccnc3)cc2oc1=O,14
2,COc1c2c(cc3c1C(CC(O)Cc1ccccc1)N(C)CC3)OCO2 (stereo not shown),-61.3
3,CC(=O)Oc1ccc(-c2cc3c(OC(C)=O)cc(OC(C)=O)cc3oc2=O)cc1,14.1
4,COc1ccc(CNC(=S)Nc2ccc3nc(N4CCOCC4)cc(C)c3c2)cc1,-24
5,CN(/N=C/c1ccco1)C1=NS(=O)(=O)c2ccccc21,4.85
6,CC(NC(=O)C1CCC(CNC(=O)[C@@H]2Cc3ccccc3CN2)CC1)c1ccccc1 (stereo partly shown),-4.23
7,Cc1cc(C)nc(-n2nc(C)cc2NC(=O)CNC2CCCCC2)n1,-52.4
8,Cc1ccc(-c2cc(C(=O)N3CCN(c4ccccc4O)CC3)c3ccccc3n2)o1,-70.9
9,COc1ccc(-c2nc(S(=O)(=O)c3ccc(C)cc3)c(N3CCCC3)o2)cc1,17.2
10,COc1ccc(C)cc1C(=O)CCC(=O)NCCc1ccc(S(N)(=O)=O)cc1,19.6
11,O=C(CN1CCN(c2ncc(C(F)(F)F)cc2Cl)CC1)NC(=O)NCc1ccccc1,4.2
12,C=CCN1C(=O)c2ccc(C(=O)N(CC)CC(=O)Nc3ccc(OC)cc3)cc2C1=O,-20
13,Cc1ccc(C(=O)OCC(=O)N2CCCC2)cc1,-2.99
14,CC(=O)OC1N=C(c2ccccc2)c2cc(Br)ccc2NC1=O (stereo not shown),-10.2
15,COc1ccc(C(=O)N2CCN(C3CCC(c4ccccc4)CC3)CC2)cc1OC (stereo not shown),-69.9
16,CCOc1ccc2[nH]c3c(NCCC(C)C)ncnc3c2c1,7.2
17,Cc1ccnc(N2CCC(C(=O)NCc3ccc(F)cc3)CC2)n1,-12
18,CCCN(Cc1cc2ccc(C)cc2[nH]c1=O)S(=O)(=O)c1ccccc1,6.34
19,O=C(Cn1cnc2c(nnn2Cc2ccc(F)cc2)c1=O)NCc1ccco1,-18.2
20,OC(CNC1Cc2ccccc2C1)COc1ccc(Cl)cc1 (stereo not shown),-68.8
21,Cc1cccn2c(=O)c3cc(C(=O)NCC4CCCO4)c(=N)n(C4CCCC4)c3nc12 (stereo not shown),-74.8
22,O=C(Cc1cccs1)Nc1nc(-c2ccc(F)c(F)c2)cs1,19

row,SMILES,"hERG current change (%, negative = inhibition) at 10uM [%]"
1,Cc1ccccc1NC(=O)CSc1nc2ccccc2c2nc(CCn3cncc3C)nn12,-55.6
2,O=S(=O)(c1ccccc1F)N1CCN(c2nc(-c3cccnc3)nc3ccccc23)CC1,-41.9
3,Cc1ccc(C(=O)NNC(=O)c2ccc(Br)s2)cc1S(=O)(=O)N1CCOCC1,-26.2
4,COc1ccc(COc2cc(-c3cccc(OC)c3)nc3ccc(NC(=O)C(C)C)cc23)cc1,3.04
5,CC(=O)N(Cc1cc(=O)[nH]c2ccccc12)c1cccc(C)c1,-8.96
6,CC1CCN(c2ccc3nnc(CCC(=O)Nc4ccc(F)cc4)n3n2)CC1,-39.6
7,O=C(O)c1cccnc1SCC(=O)N1CCCc2ccccc21,14.6
8,COc1cc2c(=O)n(Cc3ccccc3)c(=O)n(CC(=O)NCCc3ccccc3)c2cc1OC,0.36
9,CCc1ccccc1N/N=C(/C)c1c(O)cc(C)oc1=O,-1.91
10,Cc1nnc(SCC(=O)N2CCN(S(=O)(=O)c3ccc(Cl)cc3)CC2)n(N)c1=O,-19
11,CCS(=O)(=O)N1CCN=C1SCc1cccc(F)c1,14.7
12,Cc1ccc(CNc2nc3ccccc3n3nnnc23)cc1,10.6
13,C/C(=C\c1ccc2c(c1)OCO2)C1Nc2cccc3cccc(c23)N1,16.8
14,CCOC(=O)C1(CCCc2ccccc2)CCN(C(=O)Cn2nc(C)nc2C)CC1,-24.6
15,Cc1ccc(C)c(OCC(O)CN2CCC(C)CC2)c1C (stereo not shown),-33.6
16,O=C(C1=C[C@H](c2ccc(C(F)(F)F)cc2)C[C@H](OCCCCO)O1)N1CCN(Cc2ccccc2)CC1,-49.6
17,c1ccc(C2c3[nH]c4ccccc4c3CCN2Cc2cccn2-c2ccccn2)nc1 (stereo not shown),-70.5
18,O=CN1CCN(C(=O)c2cccc([N+](=O)[O-])c2)CC1,-4.11
19,Cc1cc(C)c(CN2CCN(C(=O)Cn3ccc(NC(=O)OCc4ccccc4)nc3=O)CC2)c(C)c1,-5.55
20,c1cnc(Sc2ccc3nnnn3n2)nc1,-56.4
21,O=C(CCNS(=O)(=O)c1ccccc1)OCC(=O)c1ccc(Cl)cc1,-30
